Sampled rows, rich in hits. Any-hit rate of the full collection: about 8.8%.
KB-3-1 cytotox: kills parental KB-3-1 adenocarcinoma cells; Potency, µM (top dose mostly 46.1 µM), actives largely listed as cytotoxic; KB-3-1 viability, CellTiter-Glo ATP luminescence, 72 h; AID 1347075; 1.4% of 400,000 active; further: potency means the concentration at half of the fitted maximal effect; nearly all actives have a fitted effect of over 60% in size
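KB-3-1 parental drug-naive adenocarcinoma cells in DMEM/10% FBS, incubated 72 h at 37 C with pin-transferred compounds across a concentration series. Viability by CellTiter-Glo luminescence; concentration-response curves fitted after normalization.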
HT1080NT lethal: kills 2HG-producing HT-1080-NT fibrosarcoma cells; HT-1080-NT fibrosarcoma viability, CellTiter-Glo ATP luminescence, 48 h; Potency, µM (titrated, usually from 46.1 µM), for the others: at the top dose activity, negative = less viability, usual class: cytotoxic; 1.6% of 360,000 active;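 further: NT is the 2HG producing partner of a matched IDH1 knockdown line; potency means the concentration at half of the fitted maximal effect; 0% = DMSO-treated cells and -100% = media-only wells without cells; nearly all actives have a fitted effect of over 55% in size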
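Toxicity toward the 2HG-producing NT line was scored as %Activity, normalised to DMSO and no-cell wells, from CellTiter-Glo luminescence after 48 hours' treatment.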
IL-1B inflam inh: inhibitors of inflammasome signaling (IL-1 beta secretion); AID 743279; THP-1 LPS/ATP IL-1B secretion, AlphaLISA, 16 h; hits give low values; activity change, % at 57.5 µM; 4.7% of 360,000 active; in the data active means activity change below about -50%; inconclusive means mostly about -30% to -49%
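Secreted IL-1B measured by AlphaLISA bead assay after 16 h compound exposure of THP-1 cells; compounds (final up to 57.5 uM) added 1 h before LPS (250 ng/mL) and ATP (1.25 mM) stimulation; lower signal means less secretion.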
KB-V1 MDR tox: KB-V1 MDR subline cytotoxicity | KB-V1 MDR cells viability, CellTiter-Glo, 72 h | Potency, µM (doses to about 46.1 µM), actives largely listed as cytotoxic | 3.4% of 400,000 active; further: potency means the concentration at half of the fitted maximal effect; nearly all actives have a fitted effect of over 60% in size
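qHTS viability screen in drug-selected KB-V1 MDR cells: 72 h compound treatment at 37 degrees C, ATP luminescence end point.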
HT1080 IDH1KD tx: HT-1080 IDH1 knockdown cell toxicity (counter line) | HT-1080 IDH1 knockdown viability, ATP luminescence, 48 h | Potency, µM (highest dose often 46.1 µM), without a hit: at the highest dose activity, negative = toxicity, most hits filed as cytotoxic | 2% of 360,000 active | AID 686971;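 further: potency means the concentration at half of the fitted maximal effect; 0% = DMSO wells and -100% = cell-free medium wells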
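IDH1KD HT-1080 cells, 750/well, RPMI + 5% FBS; compound pinned after 2 h settling; 48 h, 37 °C; CellTiter-Glo luminescence; % activity normalised to DMSO and no-cell wells; curves fitted, classed by r2 and efficacy.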
* hit, by the source's call. Unless noted, the call rests on the fitted dose curve; in most records, active means well fitted curve in the direction sought with a large enough effect; inconclusive means small, poorly fitted or top-dose-only effect, or another doubt; inactive means no such curve, though single readings can be large; an effect the other way counts as inactive or inconclusive. Unless noted, on the % scale 0 is the no-effect control and ±100 the full control effect.

O=C1c2ccccc2C(O)(c2ncc[nH]2)N1CCc1ccccc1 (stereo not drawn) was read as KB-3-1 cytotox inactive, HT1080NT lethal 12%, IL-1B inflam inh 13, KB-V1 MDR tox inactive and HT1080 IDH1KD tx 9%.
`COc1ccc(C(=O)CCc2ccc(OC)c(OC)c2)cc1` gave KB-3-1 cytotox inconclusive, HT1080NT lethal 4%, IL-1B inflam inh -1, KB-V1 MDR tox inactive and HT1080 IDH1KD tx -19%.
For COc1ccccc1N(C1=NCCCS1)S(=O)(=O)c1ccc(C(C)(C)C)cc1 the results were KB-3-1 cytotox inconclusive, HT1080NT lethal -4%, IL-1B inflam inh -9, KB-V1 MDR tox 23µM* and HT1080 IDH1KD tx -3%.
CC1CCN(C2=C(NS(=O)(=O)c3ccc(Br)cc3)C(=O)c3ccccc3C2=O)CC1 was read as KB-3-1 cytotox inconclusive, HT1080NT lethal 18µM*, IL-1B inflam inh inconclusive, KB-V1 MDR tox inconclusive and HT1080 IDH1KD tx -24%.
`O=C1C2C3C=CC(O3)C2C(=O)N1Nc1ccccc1` (stereo not drawn) gave KB-3-1 cytotox inactive, HT1080NT lethal 1%, IL-1B inflam inh 12, KB-V1 MDR tox inactive and HT1080 IDH1KD tx -11%.
CCn1c(SCC(=O)N/N=C/c2ccc(C)s2)nc2ccccc21 was read as KB-3-1 cytotox 13µM*, HT1080NT lethal inconclusive, IL-1B inflam inh 9, KB-V1 MDR tox inconclusive and HT1080 IDH1KD tx inconclusive.
O=C1C=C(Nc2ccc(F)cc2)c2ccccc2C1=O was read as KB-3-1 cytotox inconclusive, HT1080NT lethal inconclusive, IL-1B inflam inh 0, KB-V1 MDR tox 21µM* and HT1080 IDH1KD tx inconclusive.
`O=C(/C=C/c1ccc2c(c1)OCCO2)N1CCN(c2ccc(F)cc2)CC1` gave KB-3-1 cytotox inactive, HT1080NT lethal -3%, IL-1B inflam inh 38, KB-V1 MDR tox inactive and HT1080 IDH1KD tx -4%.
Cc1ccc(NC(=O)c2cc(-c3ccc4c(c3)OCO4)on2)cc1C was read as KB-3-1 cytotox inactive, HT1080NT lethal -7%, IL-1B inflam inh -7, KB-V1 MDR tox inactive and HT1080 IDH1KD tx 6%.
For CCOC(=O)N1CCN(S(=O)(=O)c2ccc(OCC(=O)OC)c(Cl)c2)CC1 the results were KB-3-1 cytotox inactive, HT1080NT lethal -3%, IL-1B inflam inh -91*, KB-V1 MDR tox inactive and HT1080 IDH1KD tx 10%.
COc1cccc(NC(=O)CN(C)C(=O)COc2ccc3ccccc3c2)c1 was read as KB-3-1 cytotox inactive, HT1080NT lethal -3%, IL-1B inflam inh -11, KB-V1 MDR tox 15µM* and HT1080 IDH1KD tx 12%.
CC1(C(=O)Nc2ccccc2F)CCN1C(=O)Cc1cc(F)ccc1F (stereo not drawn) was read as KB-3-1 cytotox inactive, HT1080NT lethal 15%, IL-1B inflam inh -18, KB-V1 MDR tox inactive and HT1080 IDH1KD tx 15%.
For O=C(Cc1ccc(Br)cc1)Nc1ncc([N+](=O)[O-])s1 the results were KB-3-1 cytotox 21µM*, HT1080NT lethal inconclusive, IL-1B inflam inh -54*, KB-V1 MDR tox inconclusive and HT1080 IDH1KD tx inconclusive.
Screening O=S(=O)(NCc1ccc(Cl)cc1)c1ccc2[nH]c3c(c2c1)CCCC3 returned KB-3-1 cytotox inconclusive and KB-V1 MDR tox inactive.
For O=C(Nc1cccc(S(=O)(=O)N2CCOCC2)c1)c1cc([N+](=O)[O-])ccc1N1CCOCC1 the results were KB-3-1 cytotox inactive, HT1080NT lethal 0%, IL-1B inflam inh 5, KB-V1 MDR tox inactive and HT1080 IDH1KD tx 0%.
O=C1c2ccccc2C(=Cc2cccnc2)c2ccccc21 was read as KB-3-1 cytotox inactive, HT1080NT lethal 2%, IL-1B inflam inh -17, KB-V1 MDR tox inactive and HT1080 IDH1KD tx 2%.
`CCN(CC)S(=O)(=O)c1ccc(C)c(NC(=O)CNc2cccc(S(=O)(=O)N3CCOCC3)c2)c1` gave KB-3-1 cytotox inactive, HT1080NT lethal 5%, IL-1B inflam inh inconclusive, KB-V1 MDR tox inactive and HT1080 IDH1KD tx 4%.
`COc1ccc(N(CC(=O)Nc2ccc(OC)c(Cl)c2)S(=O)(=O)c2c(C)noc2C)cc1` gave KB-3-1 cytotox inactive, HT1080NT lethal -17%, IL-1B inflam inh 1, KB-V1 MDR tox inconclusive and HT1080 IDH1KD tx -21%.
O=C(CC(=O)c1cc(Cl)ccc1O)c1ccccc1 was read as KB-3-1 cytotox inconclusive, HT1080NT lethal inconclusive, IL-1B inflam inh 39, KB-V1 MDR tox inconclusive and HT1080 IDH1KD tx inconclusive.
For Cc1nnc(SCC(=O)Nc2ccc(N(C)C)cc2)[nH]c1=O the results were KB-3-1 cytotox inactive and KB-V1 MDR tox inactive.
COc1cc(CNC(=O)Nc2nc(C(N)Cc3ccc(C(F)(F)F)cc3)cs2)cc(OC)c1OC (stereo not drawn) was read as KB-3-1 cytotox inconclusive, HT1080NT lethal inconclusive, IL-1B inflam inh -59*, KB-V1 MDR tox inactive and HT1080 IDH1KD tx inconclusive.
For COc1cc(Cl)c(C)cc1NC(=O)c1cc(S(=O)(=O)N(C)C)ccc1N1CCCC1 the results were KB-3-1 cytotox inactive, HT1080NT lethal -15%, IL-1B inflam inh inconclusive, KB-V1 MDR tox inactive and HT1080 IDH1KD tx -21%.
Cc1ccc(-n2ncc(Br)c(Br)c2=O)cc1 was read as KB-3-1 cytotox inconclusive, HT1080NT lethal 4.6µM*, IL-1B inflam inh -99*, KB-V1 MDR tox inactive and HT1080 IDH1KD tx 5.2µM*.
For CC(C)c1ccc(/C=C/C2=NNC(=O)CC2)cc1 the results were KB-3-1 cytotox 0.73µM*, HT1080NT lethal inconclusive, IL-1B inflam inh 15, KB-V1 MDR tox 0.18µM* and HT1080 IDH1KD tx -22%.
For Cc1cc(C)c2[nH]c(=O)c(C(c3nnnn3CC3CCCO3)N3CCC(C)CC3)cc2c1 (stereo not drawn) the results were KB-3-1 cytotox inactive, HT1080NT lethal 4%, IL-1B inflam inh -10, KB-V1 MDR tox 4.6µM* and HT1080 IDH1KD tx 8%.
CC(C)(C)c1ccc(C(O)c2ncc(-c3ccc(F)cc3)[nH]2)cc1 (stereo not drawn) was read as KB-3-1 cytotox inactive, HT1080NT lethal inconclusive, IL-1B inflam inh -67*, KB-V1 MDR tox inactive and HT1080 IDH1KD tx inconclusive.
`Cc1ccc(-n2c(SCC(=O)N3CC(=O)Nc4ccccc43)nc3ccccc3c2=O)cc1` gave KB-3-1 cytotox inconclusive, HT1080NT lethal -10%, IL-1B inflam inh -74*, KB-V1 MDR tox 18µM* and HT1080 IDH1KD tx -27%.
`Oc1c(Cl)cc(Cl)cc1/C=C/c1ccc2cccc(O)c2n1` gave KB-3-1 cytotox inconclusive, HT1080NT lethal inconclusive, IL-1B inflam inh 11, KB-V1 MDR tox inconclusive and HT1080 IDH1KD tx inconclusive.
Screening COc1ccc(Nc2nc3ccccc3n3c(N)nnc23)cc1 returned KB-3-1 cytotox inactive and KB-V1 MDR tox inactive.
Screening COc1ccc(N2CCC(CNC(=S)Nc3cccc(C)c3)C2)cc1 (stereo not drawn) returned KB-3-1 cytotox inactive, HT1080NT lethal -5%, IL-1B inflam inh -77*, KB-V1 MDR tox inactive and HT1080 IDH1KD tx 1%.
Screening COc1ccc(C(=O)Nc2ccccc2N2CCCC2)cc1S(=O)(=O)N1CCOCC1 returned KB-3-1 cytotox inactive, HT1080NT lethal -2%, IL-1B inflam inh -11, KB-V1 MDR tox inconclusive and HT1080 IDH1KD tx 2%.
